Records with an inconclusive call do not appear. The source made the active and inactive calls. Unless noted, calls come from the whole dose curve.

The results in this text go back to PubChem BioAssay (NCATS).

Test [1] can be described thus: qHTS for Inhibitors of the Functional Ribonucleoprotein Complex (vRNP) of Lassa (LASV) Arenavirus: LASV Primary Screen - GLuc reporter signal (AID 1347082; calls by dose curve; tested in HEK293 reporter line; note: % is set by controls: 0 for no effect and ±100 for the full control effect; nearly all actives have a fitted effect of over 60% in size). (Quantitative high-throughput screening tests each substance at several concentrations.)
Test [2] in a line: qHTS for Inhibitors of the Functional Ribonucleoprotein Complex (vRNP) of Lassa (LASV) Arenavirus: Viability assay - alamar blue signal for LASV Primary Screen (AID 1347083; calls by dose curve; tested in HEK293 reporter line; note: % is set by controls: 0 for no effect and ±100 for the full control effect; nearly all actives have a fitted effect of over 80% in size).
Test [3] can be described thus: qHTS for Inhibitors of the Functional Ribonucleoprotein Complex (vRNP) of Lymphocytic Choriomeningitis Arenaviruses (LCMV): Viability assay - alamar blue signal for LCMV Primary Screen (AID 1347085; calls by dose curve; tested in HEK293 reporter line; note: % is set by controls: 0 for no effect and ±100 for the full control effect; nearly all actives have a fitted effect of over 80% in size).
Test [4] addresses Nucleoprotein (Lymphocytic choriomeningitis virus (strain Armstrong)) (UniProt P09992). Put plainly: qHTS for Inhibitors of the Functional Ribonucleoprotein Complex (vRNP) of Lymphocytic Choriomeningitis Arenaviruses (LCMV): LCMV Primary Screen - GLuc reporter signal (AID 1347086). Note: % is set by controls: 0 for no effect and ±100 for the full control effect; nearly all actives have a fitted effect of over 70% in size.
The subject of test [5] is Zika virus NS2B-NS3 protease. Put plainly: Primary screen GU AMC qHTS for Zika virus inhibitors (AID 1347154; active = well fitted curve in the direction sought with a large enough effect; an effect the other way counts as inactive or inconclusive;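 note: 0% = no-inhibitor control and -100% = no-enzyme control; nearly all actives have a fitted effect of over 70% in size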). The gist of the method:
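Unlinked Zika NS2B hydrophilic domain–NS3 protease complex at 25 nM in 10 mM Tris-HCl pH 8.0, 0.01% Tween 20, with an AMC peptide substrate. Fluorescence change (340/450 nm) over 15 min at room temperature, normalized to controls, fitted to 4-parameter Hill.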

A short description of test [6]: Primary qHTS for small molecule stabilizers of the endoplasmic reticulum resident proteome: Secreted ER Calcium Modulated Protein (SERCaMP) assay (AID 1508630; active = well fitted curve in the direction sought with a large enough effect; an effect the other way counts as inactive or inconclusive; note: % is set by controls: 0 for no effect and ±100 for the full control effect). The gist of the method:
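The SH-SY5Y reporter protocol was run at 3 concentrations up to 38.3 uM (primary) or 11 concentrations (follow-up): 16 h compound, 100 nM thapsigargin for 4 h, then extracellular luciferase luminescence.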

Test [7] has as its target Alpha-galactosidase (Coffea arabica) (UniProt Q42656). Put plainly: Counterscreen for Glucocerebrosidase Inhibitors: qHTS Assay for Coffee Bean alpha-Galactosidase at pH 4.5 (AID 957; active = well fitted curve in the direction sought with a large enough effect; an effect the other way counts as inactive or inconclusive;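 note: plate controls were enzyme alone for no effect and no enzyme for full effect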). In a few lines: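 Fluorogenic qHTS at pH 4.5 (citrate buffer with Tween-20): 2 nM enzyme, 80 uM 4-MU-alpha-galactoside substrate, compound titrated 0.7 nM to 77 uM, 20 min room temperature. Glycine/NaOH stop; 4-MU read Ex 365/Em 440; Hill-equation AC50 against no-enzyme and enzyme controls.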

For test [8] the target is unchanged. Put plainly: Counterscreen for Glucocerebrosidase Inhibitors: qHTS Assay for Coffee Bean alpha-Galactosidase at pH 5.9 (AID 998; active = well fitted curve in the direction sought with a large enough effect; an effect the other way counts as inactive or inconclusive;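 note: plate controls were uninhibited enzyme for no effect and no-enzyme basal signal for full effect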). The gist of the method:
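Enzyme 2 nM + cpd (0.7 nM–77 uM titration) + 4-MU-alpha-Gal 80 uM, pH 5.9 citrate/Tween-20, RT 20 min, NaOH/glycine stop pH 10, fluor 365/440. Normalized to no-enzyme and full-activity controls; Hill-fit AC50.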

Test [9] can be described thus: Inducers of the Endoplasmic Reticulum Stress Response (ERSR) in human glioma: Validation (AID 504836; active = well fitted curve in the direction sought with a large enough effect; an effect the other way counts as inactive or inconclusive; note: 0% is about no effect). The gist of the method:
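Stably transfected U87-MG glioma cells carrying a GRP78-based luciferase sensor; 16 h compound incubation. Luminescence end-point read 10 min after Bright-Glo addition at room temperature.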

Test [10] addresses Peroxisome proliferator-activated receptor delta (Homo sapiens) (UniProt Q03181). Put plainly: qHTS assay for small molecule agonists of peroxisome proliferator-activated receptor delta signaling (AID 588534).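 Note: 0% = DMSO basal wells and 100% = positive control agonist at 10 µM.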 In a few lines: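 Agonist-mode beta-lactamase reporter readout (CCF4 dye, 2 h at RT) after 18 h at 37 °C exposure to a titration; Hill-equation fitting gave EC50 and maximal response.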

Test [11] is described as follows: Primary qHTS for inhibitors of SARS-S pseudo-typed particle cell entry (AID 1479145). Note: nearly all actives have a fitted effect of over 45% in size.
Test [12] is described as follows: Primary qHTS for Huh7 cytotoxicity: counterscreen for inhibitors of MERS-S pseudotyped particle cell entry (AID 1479147). The note with it: outcome: dose series up to 57.1 µM unless noted.
A short description of test [13]: Primary qHTS for inhibitors of MERS-S pseudo-typed particle cell entry (AID 1479149). Note: % is set by controls: 0 for no effect and ±100 for the full control effect; nearly all actives have a fitted effect of over 60% in size.
A short description of test [14]: Primary qHTS for Vero E6 cytotoxicity: counterscreen for inhibitors of SARS-S pseudo-typed particle cell entry (AID 1479150). The note with it: outcome: dose series up to 57.1 µM unless noted.
Test [15] in a line: Confirmatory qHTS to identify inhibitors of SARS-CoV-2 cell entry (AID 1645844). Note: potency is the fitted concentration of half-maximal effect; nearly all actives have a fitted effect of over 45% in size. The gist of the method: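 HEK293-ACE2, overnight seeding; cpd 1 h, 37C/5% CO2; + SARS-CoV-2-S MLV PP (Wuhan-Hu-1, ΔC19); 48 h; Bright-Glo luminescence. Data normalised to S PP and bald PP wells.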
Test [16] is described as follows: Cytotoxicity counterscreen for inhibitors of SARS-CoV-2 cell entry (AID 1645845). Note: nearly all actives have a fitted effect of over 50% in size. In a few lines: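 Counterscreen run in the same HEK293-ACE2 line as the pseudotyped-particle entry assay, without particles. Viability after 48 h at 37 C was read as ATP luminescence, scaled between cell-containing and cell-free wells.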
A short description of test [17]: Primary qHTS to identify inhibitors of SARS-CoV-2 cell entry (AID 1645846). Note: nearly all actives have a fitted effect of over 45% in size. Particulars: activity change, negative = inhibition: at 57.1 µM (top of the series) unless noted. The gist of the method:
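HEK293-ACE2 (Expi293F, stable hACE2), 1500 cells/well, o/n 37C; cpd 23 nL pin, 1 h; MLV-PP w/ SARS-CoV-2-S (Wuhan-Hu-1, Δ19 C-term); 48 h 37C; Bright-Glo luminescence; normalized vs S-PP and bald PP.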

Test [18] in a line: Validation screen for inhibitors of Lassa infection (AID 463096). Note: % is set by controls: 0 for no effect and ±100 for the full control effect.
Test [19] is described as follows: qHTS for inhibitors of Rabies Virus screened against the NCATS CANVASS Library (AID 1347402). Note: 0% is about no effect.

Nucleoprotein (Lymphocytic choriomeningitis virus (strain Armstrong)), sequence (P09992 whole entry, looked up): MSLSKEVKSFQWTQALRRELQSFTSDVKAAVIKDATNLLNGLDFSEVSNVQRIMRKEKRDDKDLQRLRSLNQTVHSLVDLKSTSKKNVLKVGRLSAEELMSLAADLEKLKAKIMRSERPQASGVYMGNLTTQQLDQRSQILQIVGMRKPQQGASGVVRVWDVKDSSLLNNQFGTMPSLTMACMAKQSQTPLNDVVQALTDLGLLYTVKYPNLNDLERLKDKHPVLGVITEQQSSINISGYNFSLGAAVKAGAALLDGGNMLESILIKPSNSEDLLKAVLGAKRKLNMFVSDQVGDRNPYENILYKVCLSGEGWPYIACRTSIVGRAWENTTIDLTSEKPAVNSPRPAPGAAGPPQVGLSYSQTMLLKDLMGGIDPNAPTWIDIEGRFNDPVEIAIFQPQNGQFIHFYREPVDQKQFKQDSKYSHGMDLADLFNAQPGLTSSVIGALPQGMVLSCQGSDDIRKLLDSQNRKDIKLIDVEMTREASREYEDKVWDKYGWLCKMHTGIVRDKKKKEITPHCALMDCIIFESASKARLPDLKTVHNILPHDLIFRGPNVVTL
Alpha-galactosidase (Coffea arabica), sequence (Q42656 whole entry, looked up): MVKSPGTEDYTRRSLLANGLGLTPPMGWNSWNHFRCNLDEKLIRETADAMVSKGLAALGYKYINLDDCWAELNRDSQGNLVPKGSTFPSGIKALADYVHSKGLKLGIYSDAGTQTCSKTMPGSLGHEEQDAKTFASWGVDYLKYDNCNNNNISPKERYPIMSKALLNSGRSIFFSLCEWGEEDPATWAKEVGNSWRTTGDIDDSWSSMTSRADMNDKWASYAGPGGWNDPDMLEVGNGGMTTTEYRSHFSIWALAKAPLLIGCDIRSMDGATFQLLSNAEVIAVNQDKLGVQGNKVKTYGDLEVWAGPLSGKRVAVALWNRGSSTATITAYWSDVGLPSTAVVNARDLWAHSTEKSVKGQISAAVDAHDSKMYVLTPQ
Peroxisome proliferator-activated receptor delta (Homo sapiens), sequence (Q03181 whole entry, looked up): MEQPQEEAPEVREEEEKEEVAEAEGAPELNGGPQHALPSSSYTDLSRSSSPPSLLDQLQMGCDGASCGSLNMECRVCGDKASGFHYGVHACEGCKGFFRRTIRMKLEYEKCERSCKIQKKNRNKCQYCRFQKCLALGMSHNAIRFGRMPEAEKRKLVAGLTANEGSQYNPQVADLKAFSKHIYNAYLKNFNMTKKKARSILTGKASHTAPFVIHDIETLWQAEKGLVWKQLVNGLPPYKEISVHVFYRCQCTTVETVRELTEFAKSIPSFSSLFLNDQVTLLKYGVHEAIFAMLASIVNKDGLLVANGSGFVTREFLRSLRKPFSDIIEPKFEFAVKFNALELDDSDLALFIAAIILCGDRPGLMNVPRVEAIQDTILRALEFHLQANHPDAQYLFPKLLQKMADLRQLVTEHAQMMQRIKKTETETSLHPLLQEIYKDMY

As to `COc1cc(C(=O)O[C@H]2C/C(C)=C/CC/C(C)=C/[C@@H](O)C2C(C)C)ccc1O` (some centres not stated), the Potency entry in [1], in test [2], in test [3] and in test [4] was “inactive” throughout.

For the compound `CC(C)N(CCCNC(=O)Nc1ccc(C(C)(C)C)cc1)C[C@H]1O[C@@H](n2cc(Br)c3c(N)ncnc32)[C@H](O)[C@H]1O`, the Potency result in [1], in test [2], in [3] and in test [4] was “inactive” each time.

For `C[C@]12CCC3C(CC[C@H]4C[C@@H](O)CC[C@]34C)C1C[C@@H](O)C2=O` (some centres not stated), the Potency entry in test [1], in test [2], in test [3] and in [4] was “inactive” in each case.

On to `Oc1cc(O)cc(C=Cc2ccc(O)c(O)c2)c1`, for which the Potency result in test [1], in test [2], in test [3] and in test [4] was “inactive” throughout.

As for `COC1=CC(=O)[C@@]2([C@@H]1O)[C@@H](Cl)C[C@]13C(OC)=C(OC)C(=O)C[C@]21CCN3C`, the Potency entry in [1], in test [2], in test [3] and in test [4] was “inactive” in each case.

For `C[C@]1(CC/C(=C/CO)CO)[C@H](CO)CC[C@@]23COC(=O)C2=CCC[C@@H]31`, the Potency entry in [1], in test [2], in [3] and in test [4] was “inactive” throughout.

For `CC1C(=O)OC2C1CCC1(C)CCC(=O)C(C)C21` (configuration not stated), the Potency entry in [1], in [2], in test [3] and in test [4] was “inactive” each time.

For the compound `Cn1cc(C=C2C(=O)Nc3cccnc32)c2ccccc21`, the Potency entry in test [1], in [2], in test [3] and in test [4] was “inactive” in each case.

With `O=C1C=CC[C@H](/C=C/C[C@@H](O)C[C@H](O)CCc2ccccc2)O1`, the Potency result in test [1], in test [2], in [3] and in [4] was “inactive” throughout.

Turning to `C[C@H]([C@@H](N)C(=O)N[C@@H](C(=O)O)[C@@H]1O[C@H](n2ccc(=O)[nH]c2=O)[C@@H](O)[C@H]1O)[C@@H](O)c1ccc(O)cn1`, the Potency entry in test [1], in test [2], in test [3] and in test [4] was “inactive” each time.

Regarding `COC(=O)[C@@]1(C)CC[C@]2(C)CC[C@@]3(C)C(=CC(=O)C4[C@@]5(C)CC[C@H](O)C(C)(C)[C@@H]5CC[C@]43C)[C@H]2C1` (some centres not stated), the Potency result in test [1], in test [2], in [3] and in test [4] was “inactive” throughout.

For the compound `O=C(c1ccc(F)cc1)N1CCC[C@H](c2nc(-c3ccc(F)cc3)no2)C1`, the Potency entry in test [1], in test [2], in test [3] and in test [4] was “inactive” throughout.

Regarding `C[C@@H](Cc1cc2c(c(C(N)=O)c1)N(CCCO)CC2)NCCOc1ccccc1OCC(F)(F)F`, the Potency result in test [1], in test [2], in [3] and in test [4] was “inactive” in each case.

For the compound `COc1cc(CCc2ccccc2)c(C(=O)O)c(O)c1CC=C(C)C`, the Potency entry in [1], in [2], in [3] and in test [4] was “inactive” each time.

For the compound `O=c1oc(-c2ccc(O)c(O)c2)cc2cccc(O)c12`, the Potency result in test [1], in [2], in [3] and in test [4] was “inactive” throughout.

With `COC1=C(OC)[C@]23CCc4ccc(OC)c(OC)c4[C@]2(CCN3C)CC1=O`, the Potency result in test [1], in [2], in [3] and in [4] was “inactive” each time.

Take `CC1(C)OC2CC3C4CC(F)C5=CC(=O)C=CC5(C)C4C(O)CC3(C)[C@]2(C(=O)CO)O1` (some centres not stated): the Potency entry in test [1], in [2], in test [3] and in test [4] was “inactive” throughout.

`Clc1cccc(-c2nnnn2Cc2cccnc2)c1Cl`: the Potency entry in test [1], in test [2], in [3] and in test [4] was “inactive” throughout.

With `COc1cc(C)cc(O)c1`, the Potency entry in test [1], in [2], in test [3] and in test [4] was “inactive” each time.

As for `COc1c2c(c(C)c3c1C(=O)OC3)O[C@@]1(C)CC[C@@]3(O)C(C)(C)OC(=O)CC[C@]3(C)[C@H]1C2`, the Potency result in test [1], in test [2], in [3] and in test [4] was “inactive” each time.

`COC(=O)C1C(O)CC2CCC1N2C` (configuration not stated): the Potency entry in test [1], in [2], in [3] and in test [4] was “inactive” each time.

As to `C=CC(=O)CCCCC`, the Potency entry in [1], in test [2], in test [3] and in test [4] was “inactive” in each case.

Consider `C[N+]1([O-])CCC[C@@H]1c1cccnc1` (some centres not stated), for which the Potency entry in test [1], in test [2], in test [3], in test [4], in test [5] and in [6] was “inactive” each time.

Consider `N[C@@H](Cc1ccc(O)c(O)c1)C(=O)O`, for which the compound was called inactive in [7], in [8] and in test [9]. In addition, the Potency entry in [10], in test [1], in [2], in test [3], in test [4] and in test [16] was “inactive” each time. Also, the outcome in [11] was “inactive [at 0.573 µM]”; in test [12], “inactive [at 0.573 µM]”; in [14] it was “inactive [at 0.573 µM]”; in [17] it was “inactive [at 0.702 µM]”. The activity change, negative = inhibition in [13] is 3.84% [at 0.573 µM] (inactive); in [17], -25.4%. In addition, in test [15], the Potency was 3.83 µM (active).

In the case of `CN(C)CCCO[C@@H]1[C@H]2OC(C)(C)O[C@H]2O[C@@H]1[C@H](O)CO`, the Potency entry in test [1], in test [2], in [3] and in test [4] was “inactive” in each case.

`O=C(O)Cc1c[nH]c2ccc(O)cc12`: the outcome in [7], in test [8], in test [9] and in test [19] was inactive. Further, the Potency entry in test [18], in test [1], in test [2], in test [3] and in test [4] was “inactive” throughout.

Take `N[C@H](C(=O)O)c1ccc(O)c(C(=O)O)c1`: the Potency entry in [1], in test [2], in [3] and in [4] was “inactive” in each case.
